Reference: PubChem BioAssay (NCI)
Several values for one entry are separate records, joined by “and”; a condition that tells them apart may be missing. Equal entries are not always repeated. The panel holds about 83,000 compounds, 20% with a hit somewhere; the sample as a whole holds those more often.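 Compound tested at a single concentration for 48 hours in 96-well plates; a percent growth value below 10 was scored as active.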 Activity calls are given as the source filed them.

Key:
Assay in all cases: NCI-60 one-dose screen, 48 h (100 = growth as untreated, 0 = no growth, -100 = all killed)
Details in all cases: 10 µM unless noted
T-47D breast = system: T-47D breast
BT-549 breast = system: BT-549 breast
MDA-MB-435 melanoma = system: MDA-MB-435 melanoma
SW-620 colon = system: SW-620 colon
MCF7 breast = system: MCF7 breast
HCT-116 colon = system: HCT-116 colon
HCC-2998 colon = system: HCC-2998 colon
KM12 colon = system: KM12 colon

Measured: growth

C/C(=C\c1ccccc1)C(O)C(=O)c1nc2ccc([N+](=O)[O-])cc2[nH]c1=O (centres undefined)
inactive: T-47D breast 77.5% | BT-549 breast 78.9% | MDA-MB-435 melanoma 99.5% | SW-620 colon 104% | MCF7 breast 79.3% | HCT-116 colon 91.4% | HCC-2998 colon 106% | KM12 colon 90.3%

CC(C)(C)OC(=O)CC1(O)CCCCC1
inactive: T-47D breast 99.8% | BT-549 breast 110% | MDA-MB-435 melanoma 102% | SW-620 colon 103% | MCF7 breast 101% | HCT-116 colon 102% | HCC-2998 colon 106% | KM12 colon 107%

CS(=O)(=O)OCC1NC(=O)C(COS(C)(=O)=O)NC1=O (centres undefined)
inactive: T-47D breast 104% and 105% | BT-549 breast 78.1% and 30.1% | MDA-MB-435 melanoma 107% and 90.7% | SW-620 colon 106% and 104% | MCF7 breast 93% and 85% | HCT-116 colon 93.7% and 93.8% | HCC-2998 colon 89.7% and 103% | KM12 colon 104% and 83.9%

CC(=O)Oc1ccc(C2(c3ccc(OC(C)=O)cc3)C(=O)Nc3ccccc32)cc1
active: T-47D breast -26.3% and -22.5% | BT-549 breast -33.3% and -8.43%
9.09% (active) and 15.1% (inactive): MCF7 breast
-3.15% (active) and 44.8% (inactive): HCC-2998 colon
inactive: MDA-MB-435 melanoma 110% and 126% | SW-620 colon 98.2% and 104% | HCT-116 colon 84.9% and 84.5% | KM12 colon 71.3% and 61.9%

Nc1nc(-c2ccccn2)cc(-c2cc(-c3ccccn3)nc(N)n2)n1
inactive: T-47D breast 109% | BT-549 breast 117% | MDA-MB-435 melanoma 119% | SW-620 colon 133% | MCF7 breast 92.2% | HCT-116 colon 111% | HCC-2998 colon 104% | KM12 colon 107%

O=C(O)c1cc(=O)[nH]c(=O)[nH]1
inactive: T-47D breast 101% and 105% | BT-549 breast 97.2% | MDA-MB-435 melanoma 96.7% and 113% | SW-620 colon 111% and 103% | MCF7 breast 98.7% | HCT-116 colon 107% | HCC-2998 colon 99.3% | KM12 colon 106% and 99.6%

CCOP(=O)(OCC)/C(C#N)=C/c1c(C)[nH]c2ccccc12
inactive: T-47D breast 85.1% | BT-549 breast 98.3% | MDA-MB-435 melanoma 12.9% | SW-620 colon 98.2% | MCF7 breast 96.2% | HCT-116 colon 101% | HCC-2998 colon 107% | KM12 colon 100%

COc1ccc2oc3c(ccc[n+]3C)c(=O)c2c1
inactive: T-47D breast 85.9% | BT-549 breast 103% | MDA-MB-435 melanoma 105% | SW-620 colon 105% | MCF7 breast 100% | HCT-116 colon 101% | HCC-2998 colon 117% | KM12 colon 108%

O=C(Nc1ccccc1)OCC(CN1CCCCC1)OC(=O)Nc1ccccc1 (centres undefined)
inactive: T-47D breast 71.5% and 97% | BT-549 breast 69.7% and 102% | MDA-MB-435 melanoma 90.3% and 97.4% | SW-620 colon 104% and 96.9% | MCF7 breast 72.9% and 96% | HCT-116 colon 69.1% and 93.6% | HCC-2998 colon 94% and 98.4% | KM12 colon 93% and 101%

CCCC(=O)Oc1ccc(CC)cc1
inactive: T-47D breast 90.9% | BT-549 breast 107% | MDA-MB-435 melanoma 107% | SW-620 colon 111% | MCF7 breast 92.4% | HCT-116 colon 101% | HCC-2998 colon 102% | KM12 colon 102%

Nc1[nH][nH]c(=O)c1N=Nc1ccccc1
inactive: T-47D breast 113% and 102% | BT-549 breast 101% and 133% | MDA-MB-435 melanoma 103% and 99.7% | SW-620 colon 97.5% and 114% | MCF7 breast 92.9% and 94.5% | HCT-116 colon 104% and 102% | HCC-2998 colon 97.9% and 104% | KM12 colon 105% and 106%

CC1OS(=O)OC1C (centres undefined)
inactive: T-47D breast 93% | BT-549 breast 105% and 104% | MDA-MB-435 melanoma 99.3% and 101% | SW-620 colon 105% and 98.3% | MCF7 breast 91.2% and 93.9% | HCT-116 colon 105% and 102% | HCC-2998 colon 99.3% and 118% | KM12 colon 107% and 97.5%

COc1cc(NCCCCCNC(C)C)c2ncccc2c1
inactive: T-47D breast 82.3% | BT-549 breast 89.1% | MDA-MB-435 melanoma 97.8% and 106% | SW-620 colon 87.2% and 106% | MCF7 breast 85.3% and 86.4% | HCT-116 colon 96.9% and 90.3% | HCC-2998 colon 102% and 90.2% | KM12 colon 91.4%
